# Experimental data published in ChEMBL document CHEMBL3988442, “University of Dundee, Small-Polar-MMV Screening Library” (2021).
# Target: AMP-activated protein kinase, AMPK (Homo sapiens) (UniProt P54646+O43741+P54619+Q9UGJ0+Q9Y478+Q13131+Q9UGI9)
# Test: AMP-dependent Kinase enzyme assay. An in vitro enzyme assay that detects ADP turnover that is directly proportional to AMPK activity. This uses naive AMPK that is activated during the assay with MK-8722
# Type: functional
# Design: scale not given: direction of the effect not stated beside the values
# Details: 30 µM
row,SMILES,Percent Effect [%]
1,Nc1nccnc1C(=O)NC1CCCN(Cc2c(F)cccc2F)C1 (stereo not given),26.8
2,CC(=O)Nc1ccc(Oc2cc(C)nc(C3CCCNC3)c2)cc1 (stereo not given),-6.11
3,COc1ccc2c(c1)Cc1c-2nc(N)c(C#N)c1C1CCOC1 (stereo not given),-32.8
4,CC(=O)NCC1CCCN(C(=O)Cc2c(C)noc2C)C1 (stereo not given),-3.15
5,CCOc1ccc(Br)cc1S(=O)(=O)N(CC)Cc1ccc(N(C)C)cc1,-7.47
6,CC(C)(CNC(=O)c1ccco1)NC(=O)OC(C)(C)C,-6.6
7,O=C(c1cnn2ccccc12)N1CCCC(OCc2ccccn2)C1 (stereo not given),14.8
8,CN(C)c1nc(N)nc(CN2CCC(c3nc4ccccc4o3)CC2)n1,-11.3
9,O=C1CN(C(=O)CC2c3ccccc3CCc3ccccc32)CCN1,30.9
10,COc1ccccc1C(C)(C)NC(=O)c1cc(NC(C)=O)ccc1F,-6.77
11,Cc1ccc(OCC2CCCN(c3cc(C(N)=O)ccn3)C2)cc1 (stereo not given),2.7
12,CN(Cc1ccc2c(c1)OCCO2)c1ncc(S(N)(=O)=O)s1,-1.85
13,O=C1NCCCCC1NC(=O)N1CCCc2ccccc21 (stereo not given),-0.938
14,CC(C)c1nc(C2CCCN2CCOCC2CC2)no1 (stereo not given),7.32
15,O=C(NCC1CCOC1)c1cc(-c2ccc(Cl)cc2)n[nH]1 (stereo not given),1
16,CCc1ccsc1C(=O)NC(C#N)CC(C)C (stereo not given),-7.05
17,COc1cc(-c2cccc3c2OC(CN)C3)ccc1O (stereo not given),59.7
18,Cc1ccc(C(=O)N(C)CC(=O)N2CCCC2)c(C)c1,-2.76
19,CCCN(CC(F)(F)F)S(=O)(=O)c1cc(C(N)=O)n(C)c1,-4.23
20,CCc1cc(=O)[nH]c(-c2ccc(NC(C)COC)nc2)n1 (stereo not given),-2.5
